The results in this text go back to paper PMC4336329 (PLoS ONE, 2015).

The whole screen tested about 310,000 compounds, of which about 14,000 (4.5%) showed an effect of 50% or more. Effects have a minus sign here. The list comes from a sample in which strong results are over-represented; it also holds similar structures and randomly drawn compounds.
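Note: peak tail current of the secondary pulse compared with the same well before compound.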

human ether-à-go-go-related gene (hERG) potassium channel, sequence (Q12809 whole entry, looked up): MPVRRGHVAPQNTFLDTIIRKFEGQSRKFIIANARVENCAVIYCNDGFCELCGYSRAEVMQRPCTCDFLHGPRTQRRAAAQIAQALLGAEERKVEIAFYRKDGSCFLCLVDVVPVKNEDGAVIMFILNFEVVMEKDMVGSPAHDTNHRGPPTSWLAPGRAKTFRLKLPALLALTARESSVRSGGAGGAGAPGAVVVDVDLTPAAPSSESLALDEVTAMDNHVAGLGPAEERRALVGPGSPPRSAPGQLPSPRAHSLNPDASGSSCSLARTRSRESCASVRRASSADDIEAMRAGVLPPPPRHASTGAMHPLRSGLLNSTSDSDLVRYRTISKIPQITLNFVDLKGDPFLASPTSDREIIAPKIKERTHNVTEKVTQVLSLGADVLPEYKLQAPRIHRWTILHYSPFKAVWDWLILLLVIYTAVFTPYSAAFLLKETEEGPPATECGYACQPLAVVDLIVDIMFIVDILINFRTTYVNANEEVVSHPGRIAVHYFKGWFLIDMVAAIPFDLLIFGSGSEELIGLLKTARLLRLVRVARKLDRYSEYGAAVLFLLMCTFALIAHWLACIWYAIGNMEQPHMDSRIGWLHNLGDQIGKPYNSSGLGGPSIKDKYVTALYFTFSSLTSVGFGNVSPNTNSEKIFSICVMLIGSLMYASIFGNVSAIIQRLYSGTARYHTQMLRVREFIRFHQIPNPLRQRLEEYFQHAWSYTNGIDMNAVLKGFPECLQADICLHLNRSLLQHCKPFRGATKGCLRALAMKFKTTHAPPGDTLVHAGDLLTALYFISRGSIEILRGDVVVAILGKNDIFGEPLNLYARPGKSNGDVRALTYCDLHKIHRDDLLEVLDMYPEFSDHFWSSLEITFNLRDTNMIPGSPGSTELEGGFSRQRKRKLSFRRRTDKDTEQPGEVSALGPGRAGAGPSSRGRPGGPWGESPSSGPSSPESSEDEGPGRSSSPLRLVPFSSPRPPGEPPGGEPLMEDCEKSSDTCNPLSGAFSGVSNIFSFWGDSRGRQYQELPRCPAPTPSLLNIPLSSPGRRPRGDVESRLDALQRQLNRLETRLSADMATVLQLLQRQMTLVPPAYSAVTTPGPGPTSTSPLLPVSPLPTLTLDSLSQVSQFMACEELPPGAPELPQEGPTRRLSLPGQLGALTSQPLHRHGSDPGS

This assay addresses human ether-à-go-go-related gene (hERG) potassium channel (human, UniProt Q12809). Kind of assay: primary screen, population patch clamp on CHO cells stably expressing hERG; higher = less effect of the substance.
On to `Cl.O=C(CN1CCCC1)Nc1ccc2c(c1)CCC2`, for which the “hERG current change (%, negative = inhibition) at 10uM” value is given as -1.69%.
To `O=C1CCN(CCc2ccccc2)CCN1[C@H](CO)c1ccccc1` belongs -25.7%; to `COc1cc(C(=O)NC(=S)Nc2ccc(NC(=O)c3ccco3)cc2)cc(OC)c1OC`, -6.61%; to `COc1ccccc1N1CCN(c2nc(C)nc3c2oc2ccccc23)CC1.Cl`, -1.5%.
To `O=C(c1ccccc1)N1CCN(c2ccccc2F)CC1` belongs 10.1%; to `CCOC(=O)C1CCN(Cc2ccccc2C)CC1`, 0.665%.
To `COc1cccc(CC2(CO)CCN(Cc3cccn3-c3cccnc3)CC2)c1` belongs -47.7%.
For `CC1(c2ccc(OC(F)F)cc2)NC(=O)N(CC(=O)Nc2ccc(F)cc2)C1=O` (stereo not drawn), the “hERG current change (%, negative = inhibition) at 10uM” value is -45.5%.
The result for `CCCC[C@@H]1C[C@H]1[C@@H](NC(=O)c1cccs1)c1ccc(Cl)cc1` reads -9.44%; that for `CC#CCCCC(=O)Nc1ccc(C(=O)O)cc1`, 1.36%; that for `COc1ccc(S(=O)(=O)Nc2ccc3oc(C)c(C(=O)O)c3c2)cc1`, 21.3%.
To `COC(=O)COc1ccc(/C=C2/NC(=O)N(CC(=O)OC)C2=O)cc1` belongs 12.3%; to `O=S(=O)(c1ccc(Cl)cc1)N1CCCN(c2nc3ccc(Cl)cc3s2)CC1`, 11.8%.
The result for `C=CCN(c1ccccc1)S(=O)(=O)c1ccc2c(c1)NC(=O)C(C)C(=O)N2` (stereo not drawn) reads -4.47%.
In the case of `Cl.O=S(=O)(NCCN1CCOCC1)c1cccc(C(F)(F)F)c1`, the “hERG current change (%, negative = inhibition) at 10uM” value is 5.32%.
To `CCOC(=O)C1CCN(C(=O)C2CCCN(S(=O)(=O)c3ccc(OC)c(Cl)c3)C2)CC1` (stereo not drawn) belongs -67.2%.
The result for `CSc1ccc(-c2nc(CSCC(=O)NCCCN3CCCC3=O)c(C)o2)cc1` reads -14.4%.
Turning to `Cc1nn(-c2ccccc2)c(C)c1NC(=O)COc1ccc(C#N)cc1`, the “hERG current change (%, negative = inhibition) at 10uM” value was -36.9%.
The result for `Cn1cccc1-c1nc2ccc(NC(=O)c3ccccc3)cc2[nH]1` reads -39.3%.
The result for `CN(C)S(=O)(=O)c1cccc(C(=O)NC2CCSc3ccccc32)c1` (stereo not drawn) reads -5.74%; that for `COc1cc([N+](=O)[O-])cc(/C=N/NC(=O)Cn2cncn2)c1O`, 5.88%.
The result for `C=CCn1c(SCCN2CCCC2)nc2c([nH]c3ccccc32)c1=O` reads -71.7%.
As to `Cc1noc(/C=C/N(C)C)c1S(=O)(=O)N1CCc2ccccc21`, the “hERG current change (%, negative = inhibition) at 10uM” value is recorded as -18.6%.
To `O=C(CCn1nc(-c2ccc(Cl)cc2)ccc1=O)N1CCOCC1` belongs -36.9%; to `CC(C)N1CCC(N2CCN(CC#Cc3ccccc3)CC2CCO)CC1` (stereo not drawn), 0.615%; to `Cc1ccc(C)c(Cn2nnc3c(=O)[nH]c(C4CCN(C(=O)c5cccs5)CC4)nc32)c1`, -66.5%.
The result for `CCOC(=O)N1CCN(CC(=O)Nc2ccc(Oc3ccccc3)cc2)CC1` reads -50.1%; that for `Cc1ccc(N2CC(C(=O)NC3CC3)CC2=O)cc1Cl` (stereo not drawn), 10%.
With `O=C(CN1CCOCC1)NCCc1ccccc1`, the “hERG current change (%, negative = inhibition) at 10uM” value was 16.4%.
Regarding `COc1ccccc1NC(=O)/C=C/c1ccc2c(c1)OCO2`, the “hERG current change (%, negative = inhibition) at 10uM” value stood at -8.32%.
With `CCOC(=O)N1CCN(Cc2nc3c(c(=O)n(C)c(=O)n3C)n2Cc2ccc(F)cc2)CC1`, the “hERG current change (%, negative = inhibition) at 10uM” value is reported as -36.2%.
To `O=C(COc1ccccc1-c1ccccc1)N/N=C/c1cccnc1` belongs -52.8%; to `CC(C)CCn1c(N2CCC(C(N)=O)CC2)nc2c1c(=O)[nH]c(=O)n2C`, 11.1%.
On to `Clc1ccc(Cn2nnc(-c3ccc(N4CCOCC4)cc3)n2)cc1`, for which the “hERG current change (%, negative = inhibition) at 10uM” value is listed as 4.16%.
The result for `Cc1c(CN2CC[C@@H](N3CCN(c4ccccn4)CC3)[C@H](O)C2)[nH]c2ccc(F)cc12` reads -60.9%; that for `COC(=O)N1C(=O)[C@](c2ccc(Cl)cc2)(C(C)C)N1C(=O)OC`, 7.07%.
To `CN1CCC(OC(=O)c2cccc(Cl)c2)CC1.Cl` belongs -8.64%; to `O=C(CCCC(=O)N(CC(=O)NC1CCCC1)Cc1ccc2c(c1)OCO2)Nc1ccccn1`, -26.5%; to `CC1(C)CC(=O)C2=C(C1)N(c1ccccc1)C(=O)CC2c1ccsc1` (stereo not drawn), -14.4%.
To `OCCC1CN(Cc2cc3ccccc3o2)CCN1Cc1ccc(F)cc1` (stereo not drawn) belongs -11.8%; to `O=C(C1CC1)N1CCc2cc(Br)cc(S(=O)(=O)N3CCN(c4ccccn4)CC3)c21`, -17.5%; to `OCC1(CO)COC(CCc2ccccc2)=N1`, 16.1%.
With `O=c1c2[nH]c3ccccc3c2ncn1Cc1ccccn1`, the “hERG current change (%, negative = inhibition) at 10uM” value was -0.569%.
To `COc1cccc(N(CC(=O)N/N=C(\C)c2cccs2)S(C)(=O)=O)c1` belongs 6.58%.
To `CCn1cc(C(=O)O)c(=O)c2cnc(N3CCN(C(=S)Nc4ccccc4C(F)(F)F)CC3)nc21` belongs 6.26%; to `CCN1CCCC1CNC1=NCCCCC1` (stereo not drawn), 7.64%; to `COc1ccc(OC)c(N=Cc2c(O)c3ccccc3oc2=O)c1`, 12.9%.
To `CN(CC1CCN(CCc2cccc(C(F)(F)F)c2)CC1)C(=O)c1ccc(F)cc1` belongs -70.8%; to `Cc1ccc(NC(=S)N(CCCN2CCCC2)Cc2cccn2Cc2ccc(Cl)cc2)cc1Cl`, 6.99%.
As for `O=C(O)/C=C\C(=O)O.c1ccc(Sc2ccccc2CN2CCCC2)cc1`, the “hERG current change (%, negative = inhibition) at 10uM” value is listed as -50.7%.
Consider `COc1ccc(S(=O)(=O)N2CC(=O)Nc3ccccc32)cc1`, for which the “hERG current change (%, negative = inhibition) at 10uM” value is listed as -6.04%.
The result for `CCOc1ccc(CC(=O)Nc2ccc(S(=O)(=O)N3CCCC3)cc2)cc1` reads 10.4%; that for `CCCC(C)C(=O)Nc1ccccc1C(=O)OCC` (stereo not drawn), -4.39%.
The result for `CCCCc1c(O)nc(SCC(=O)NCCc2ccc(OC)c(OC)c2)[nH]c1=O` reads -0.0252%; that for `COc1ccc(Cl)cc1NC(=O)CCS(=O)(=O)c1ccc(Br)cc1`, 3.8%; that for `COc1cc(OC)cc(C(=O)Nc2ccc(CN3CCCCC3)cc2)c1`, -14.7%.
To `Cc1cc(=O)[nH]c(SCC(=O)NCCOc2ccccc2)n1` belongs 1.39%; to `Cc1nc2ccccc2c(=O)n1NC(=O)c1cncc(Br)c1`, 14.9%; to `CCN1CCN(C(=O)/C=C/c2ccc(OC)cc2)CC1`, -19.1%.
Regarding `Clc1ccc(-c2noc(CN(Cc3ccccn3)CC3CCCO3)n2)cc1` (stereo not drawn), the “hERG current change (%, negative = inhibition) at 10uM” value is reported as -28.5%.
The result for `Cc1nc2c(-c3ccc(F)cc3)c(C)nn2c(C)c1CCC(=O)NCCN1CCOCC1` reads -24.3%; that for `CCCCN(CCCC)c1ccc(C(=O)c2ccccc2C(=O)O)c(O)c1`, -75.2%; that for `CCOC(=O)CSc1nc(=O)n2ccccc2n1`, 13.2%.
The result for `CCOc1ccc(/C=C2\SC(=S)N(CCC(=O)O)C2=O)cc1` reads 3.03%; that for `COc1ccc(OC)c(S(=O)(=O)N/N=C(/C)c2c[nH]c3ccccc23)c1`, 14.1%.
To `CCOc1ccc(/C(O)=C2/C(=O)C(=O)N(CCN(CC)CC)C2c2cccs2)cc1` (stereo not drawn) belongs 8.37%.
Consider `O=C(CCC(=O)N1CCCc2ccccc21)N1CCN(S(=O)(=O)c2ccccc2)CC1`, for which the “hERG current change (%, negative = inhibition) at 10uM” value was -9.26%.
The result for `COc1ccc(F)cc1CN1CCN(C(=O)CCC(=O)Nc2nnc(C3CCCCC3)s2)CC1` reads -6.04%; that for `CCC(CC)C(=O)Nc1ccc(Nc2ccccc2)cc1`, 8.32%.
To `O=C(CCc1nc2ccccc2c(=O)[nH]1)NNC(=O)COc1cccc(F)c1` belongs -1.88%.
Take `CC(C)n1cc(C(=O)N2CCCC(N3CCN(c4ccc(F)cc4)CC3)C2)cn1` (stereo not drawn): the “hERG current change (%, negative = inhibition) at 10uM” value is reported as -34.9%.
To `CCN1C(=NCc2ccc(OC)cc2)N[C@@H](CCc2ccccc2)[C@H](C(=O)NCc2ccc(OC)cc2)[C@H]1C` belongs -65.4%; to `COC(=O)Cn1ncn2c(cc3oc(C)cc32)c1=O`, 13.1%; to `O=C(NCCc1cccc(Cl)c1)c1cc([N+](=O)[O-])ccc1Cl`, -51%.
The result for `CCOC(=O)Cn1c(=O)oc2cc(S(=O)(=O)N3CCc4ccccc43)ccc21` reads -2.03%; that for `CCOc1ccc(Cl)cc1S(=O)(=O)N1CCC(C(=O)NCC2CCCO2)CC1` (stereo not drawn), -2.63%.
The result for `CCC(=O)N1CCN(c2ccc(Cl)cc2NC(=O)c2ccc3c(c2)OCCO3)CC1` reads -37.2%.
Take `O=C(N/N=C/c1cn(-c2ccccc2)nc1-c1ccc(F)cc1)c1ccc(Br)o1`: the “hERG current change (%, negative = inhibition) at 10uM” value is recorded as 27.7%.
To `CCOC(=O)N1CCN(CC(=O)Nc2ccc(F)cc2)CC1` belongs -82%.
To `CCc1cccc(CC)c1NC(=O)CN1CCN(c2ccccc2)CC1.Cl` belongs -15.7%; to `CSc1ccc(CN2CCC(CO)(Cc3ccc(Cl)cc3)CC2)cc1`, -81.3%.
For the molecule `CCN(CC)CCCn1c2c(c(SCC(=O)Nc3cccc(C)c3C)nc1=O)CCC2`, the “hERG current change (%, negative = inhibition) at 10uM” value is -55.3%.
To `CCCCCCCCn1c(N2CCN(c3cccc(Cl)c3)CC2)nc2c1c(=O)[nH]c(=O)n2C` belongs 5.65%; to `C=CCN(C(=O)CSc1nc2ccsc2c(=O)n1Cc1ccccn1)c1ccccc1`, -19.4%; to `COc1ccccc1C(CNC(=O)CNC(=O)c1ccc(C)c(C)c1)N1CCCC1` (stereo not drawn), -6.27%.
On to `C[n+]1c(-c2ccccc2)cc(-c2ccc(O)cc2)cc1-c1ccccc1.[O-][Cl+3]([O-])([O-])[O-]`, for which the “hERG current change (%, negative = inhibition) at 10uM” value was -61.4%.
To `Cc1sc2nc(CSCC(=O)Nc3c(F)cccc3F)[nH]c(=O)c2c1C` belongs 7.01%; to `Nc1nc(CSc2ccccn2)nc(Nc2ccccc2)n1`, 1.81%; to `CCCCN(CC)CCCNC(=O)C1CCN(c2ncnc3c2sc2cccc(F)c23)CC1`, -70.3%.
To `CCOC(=O)N1CCN(CC(=O)Nc2ccc(F)c(F)c2F)CC1` belongs 7.7%.
